Test results reported in PubChem BioAssay (Tox21).
Inconclusive results are not listed. Calls of active or inactive are those of the source. Unless noted, calls come from the whole dose curve; as a rule, active = well fitted curve in the direction sought with a large enough effect in the repeat runs; inconclusive = weak or mixed curves; inactive = no such curve, though single readings can be large; an effect the other way counts as inactive or inconclusive.

Columns and labels:
[1] = qHTS assay for small molecule agonists of the p53 signaling pathway (AID 651631; calls by dose curve; note: nearly all actives have a fitted effect of over 15% in size)
Outline: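 Read-out is beta-lactamase FRET fluorescence measured 2 h after substrate addition at room temperature, in HCT-116 cells with a p53 response element-driven reporter exposed to compounds for 16 h at 37 °C.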

[2] = qHTS assay for small molecules that induce genotoxicity in human embryonic kidney cells expressing luciferase-tagged ATAD5 (AID 651632); note: nearly all actives have a fitted effect of over 15% in size
Outline: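 Genotoxicity read-out via ATAD5-luciferase: HEK293T cells, 16 hr compound incubation at 37C, Amplite detection.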

[3] = qHTS assay for small molecule agonists of the p53 signaling pathway - cell viability (AID 651633; calls by dose curve;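 note: p53RE-bla HCT reporter cells with a stable beta-lactamase p53 reporter; nearly all actives have a fitted effect of over 30% in size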)
Outline: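 Viability counter-read: CellTiter-Glo luminescence (30 min, room temperature) in the same p53RE-bla plates. These plates had been exposed to compounds for 16 h at 37 C.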

[4] = qHTS assay for small molecules that induce genotoxicity in human embryonic kidney cells expressing luciferase-tagged ATAD5 - cell viability (AID 651634; calls by dose curve; note: nearly all actives have a fitted effect of over 25% in size)
Outline: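 Live-cell protease activity (CellTiter-Fluor, fluorescence) indicates viability. HEK293T cells with luciferase-tagged ATAD5; 15.5 hr compound treatment at 37C.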

[5] = qHTS assay for small molecule disruptors of the mitochondrial membrane potential - cell viability (AID 720634; calls by dose curve;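 note: human HepG2 liver cancer cells; nearly all actives have a fitted effect of over 20% in size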)
Outline: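 Human hepatoma HepG2 cells were treated for 1 hr with test chemicals, then given m-MPI dye and CellTiter-Glo. Cell viability reflects luminescence proportional to cellular ATP.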

[6] = qHTS assay for small molecule disruptors of the mitochondrial membrane potential (AID 720635)
Outline: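 Mitochondrial membrane potential tracked with Mito-MPS dye, red aggregates (ex 540/em 590 nm) against green monomers (ex 490/em 535 nm). Compound treatment 1 hr at 37C, dye 30 min in HepG2.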

[7] = qHTS assay to test for compound auto fluorescence at 590 nm (red) in HepG2 cells (AID 720674)
Outline: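 1 hr compound incubation on HepG2 cells, 37 C, 5% CO2; plate read ex 540 nm / em 590 nm; intensities reported as Rose Bengal sodium equivalents.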

[8] = qHTS assay to test for compound auto fluorescence at 535 nm (green) in HepG2 cells (AID 720675)
[9] = qHTS assay to test for compound auto fluorescence at 460 nm (blue) in HEK293 cells (AID 720678)
Outline: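 Triamterene serves as the blue fluorophore standard. Compound signal at 405/460 nm is read in HEK293 wells (2,000 cells, 10% dialyzed FBS) after overnight treatment at 37C.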

[10] = qHTS assay to test for compound auto fluorescence at 590 nm (red) in HEK293 cells (AID 720679)
Outline: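 We plated HEK293 cells in 10% dialyzed FBS medium, let them adhere for 4-5 hr, then added 23 nL compound. Overnight at 37C and 5% CO2 preceded fluorescence measurement at 540/590nm.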

[11] = qHTS assay to test for compound auto fluorescence at 535 nm (green) in HEK293 cells (AID 720680)
[12] = qHTS assay to test for compound auto fluorescence at 460 nm (blue) in HEK293 cell free culture (AID 720681)
Outline: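 Blue fluorescence (Ex 405/Em 460 nm, triamterene-equivalent) was read immediately after pin transfer of compound or DMSO into medium (DMEM, 10% FBS) without cells.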

[13] = qHTS assay to test for compound auto fluorescence at 535 nm (green) in HEK293 cell free culture (AID 720682)
Outline: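 Fluorescein serves as the green reference fluorophore; each compound's intrinsic emission at 535 nm (excitation 485 nm) is reported as an equivalent amount of that dye, measured in serum-containing DMEM without cells.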

[14] = qHTS assay to test for compound auto fluorescence at 590 nm (red) in HEK293 cell free culture (AID 720683)
Outline: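 Red-channel autofluorescence of compounds in culture medium (DMEM, 10% FBS), no cells, measured at 540/590 nm. Rose Bengal sodium is the reference fluorophore for equivalence.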

[15] = qHTS assay to test for compound auto fluorescence at 590 nm (red) in HepG2 cell free culture (AID 720684)
Outline: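 Steps: dispense MEM/10% FBS medium, no cells; pin compound or DMSO vehicle; read red channel, Ex/Em 540/590 nm. Output given as Rose Bengal sodium equivalents.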

[16] = qHTS assay to test for compound auto fluorescence at 460 nm (blue) in HepG2 cell free culture (AID 720685)
Outline: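 Compound (23 nL) or DMSO pinned into cell-free MEM with 10% FBS; blue fluorescence read at 405/460 nm excitation/emission, expressed as auto-fluorescence equivalency to triamterene.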

[17] = qHTS assay to test for compound auto fluorescence at 535 nm (green) in HepG2 cell free culture (AID 720686)
[18] = qHTS assay to test for compound auto fluorescence at 460 nm (blue) in HepG2 cells (AID 720687)
Outline: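 Blue-channel autofluorescence (Ex/Em 405/460 nm, triamterene-equivalent) was measured after 1 hr compound exposure at 37 C, 5% CO2. Cells were HepG2, plated overnight at 37 C in MEM plus 10% FBS.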

[19] = target: Glucocorticoid receptor (Homo sapiens) (UniProt P04150); experiment: qHTS assay to identify small molecule agonists of the glucocorticoid receptor (GR) signaling pathway (AID 720691; active = well fitted activation curve with a large enough effect in the signal ratio in the repeat runs, not every such curve was filed as active; the % refers to the signal ratio); details: GR-bla HeLa, beta-lactamase reporter ratio, 18 h; activation: at 62.4 µM (top of the series)
Outline: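 Beta-lactamase reporter activity, read as fluorescence intensity, was measured in GR-bla HeLa cells exposed to compounds for 18 h at 37 C and then loaded with LiveBLAzer B/G FRET substrate for 2 h at room temperature.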

[20] = target: Glucocorticoid receptor (Homo sapiens) (UniProt P04150); experiment: qHTS assay to identify small molecule antagonists of the glucocorticoid receptor (GR) signaling pathway (AID 720692; active = well fitted inhibition curve with a large enough effect in the signal ratio in the repeat runs, not every such curve was filed as active; the % refers to the signal ratio)
Outline: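 Fluorescence from cleaved LiveBLAzer B/G FRET substrate reports GRE-driven beta-lactamase in HeLa cells; compounds are tested against 5 nM dexamethasone (final) over 18 h at 37 C, substrate incubation 2 h at room temperature.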

Measured: Potency

Glucocorticoid receptor (Homo sapiens), sequence (P04150 whole entry, looked up): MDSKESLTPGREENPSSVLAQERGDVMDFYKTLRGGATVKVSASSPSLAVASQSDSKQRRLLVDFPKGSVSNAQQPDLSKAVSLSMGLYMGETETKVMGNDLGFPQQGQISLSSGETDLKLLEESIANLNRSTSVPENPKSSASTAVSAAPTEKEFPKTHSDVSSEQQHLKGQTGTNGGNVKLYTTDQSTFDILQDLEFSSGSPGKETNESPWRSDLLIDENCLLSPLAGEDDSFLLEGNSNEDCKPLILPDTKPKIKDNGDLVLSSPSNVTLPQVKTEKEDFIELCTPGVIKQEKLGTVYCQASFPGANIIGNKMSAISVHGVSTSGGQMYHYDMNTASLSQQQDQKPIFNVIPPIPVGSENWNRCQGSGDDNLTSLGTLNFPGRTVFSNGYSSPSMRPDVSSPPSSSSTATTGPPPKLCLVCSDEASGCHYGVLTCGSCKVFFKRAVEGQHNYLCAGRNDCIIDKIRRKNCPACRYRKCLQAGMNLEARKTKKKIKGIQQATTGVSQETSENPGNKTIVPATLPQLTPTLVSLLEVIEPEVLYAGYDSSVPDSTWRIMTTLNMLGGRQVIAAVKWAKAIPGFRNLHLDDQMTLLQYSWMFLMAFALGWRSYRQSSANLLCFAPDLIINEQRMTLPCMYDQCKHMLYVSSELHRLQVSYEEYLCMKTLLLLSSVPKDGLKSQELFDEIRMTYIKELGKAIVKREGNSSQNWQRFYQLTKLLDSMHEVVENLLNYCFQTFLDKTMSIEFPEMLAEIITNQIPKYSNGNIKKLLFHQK

CCCCOC(=O)COc1ccc(Cl)cc1Cl
inactive: [1] | [2] | [3] | [4] | [5] | [6] | [7] | [8] | [9] | [10] | [11] | [12] | [13] | [14] | [15] | [16] | [17] | [18]

C/C=C1/CC2C=CC1C2 (stereo not given)
inactive: [1] | [2] | [3] | [4] | [5] | [7] | [8] | [9] | [11] | [12] | [13] | [14] | [15] | [17] | [18] | [19] | [20]

O=S1(=O)CC=CC1
inactive: [1] | [2] | [3] | [4] | [5] | [6] | [7] | [8] | [9] | [11] | [12] | [13] | [14] | [15] | [16] | [17] | [18] | [19] | [20]

O=C(OCCOCCOC(=O)c1ccccc1)c1ccccc1
inactive: [1] | [2] | [3] | [4] | [5] | [7] | [8] | [9] | [10] | [11] | [12] | [13] | [14] | [15] | [16] | [19] | [20]

C[C@H]1C[C@@H]2[C@H]([C@@H](O)C[C@@]3(C)[C@H]2CC[C@]3(O)C(=O)CO)[C@@]2(C)C=CC(=O)C=C12
inactive: [1] | [2] | [3] | [4] | [5] | [7] | [8] | [9] | [10] | [11] | [12] | [13] | [14] | [15]

OCCOCCOCCO
inactive: [1] | [2] | [3] | [4] | [5] | [6] | [7] | [8] | [9] | [10] | [11] | [12] | [13] | [14] | [15] | [16] | [17] | [18] | [19] | [20]

c1c[nH]cn1
inactive: [1] | [2] | [3] | [4] | [5] | [6] | [7] | [8] | [9] | [11] | [12] | [13] | [14] | [15] | [16] | [17] | [19] | [20]

O=S(=O)(O)c1ccc2ccccc2c1
inactive: [1] | [2] | [3] | [4] | [5] | [7] | [8] | [9] | [10] | [11] | [12] | [13] | [14] | [15] | [16] | [17] | [18]
